DRD3 antagonist = qHTS of D3 Dopamine Receptor Antagonist: qHTS; D(3) dopamine receptor (Homo sapiens), P35462; D3R cells, DiscoveRx beta-arrestin luminescence, antagonist mode; active compounds read low; max response, negative = inhibition, %; 360,000 compounds, 2.5% hits; in the data active means max response below about -50%; further: on the % scale 0 is the no-effect control and ±100 the full control effect
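Cells plated overnight at 1500 cells/well, then exposed to library compounds with dopamine controls for 90 minutes at 37 degrees C. DiscoveRx reagent added for 30–60 minutes at room temperature; luminescence read, quantitative HTS format.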
D1 potentiator = Potentiators of Human D1 Dopamine Receptor: qHTS; HEK293 TREx D1 cells, calcium flux, dopamine EC20 potentiation; potentiation, % at 10 µM; 360,000 compounds, 0.036% hits; AID 504651, 2011; in the data active means potentiation above about 30%; further: 0% is about no effect
Target sequence (P21728 whole entry, looked up): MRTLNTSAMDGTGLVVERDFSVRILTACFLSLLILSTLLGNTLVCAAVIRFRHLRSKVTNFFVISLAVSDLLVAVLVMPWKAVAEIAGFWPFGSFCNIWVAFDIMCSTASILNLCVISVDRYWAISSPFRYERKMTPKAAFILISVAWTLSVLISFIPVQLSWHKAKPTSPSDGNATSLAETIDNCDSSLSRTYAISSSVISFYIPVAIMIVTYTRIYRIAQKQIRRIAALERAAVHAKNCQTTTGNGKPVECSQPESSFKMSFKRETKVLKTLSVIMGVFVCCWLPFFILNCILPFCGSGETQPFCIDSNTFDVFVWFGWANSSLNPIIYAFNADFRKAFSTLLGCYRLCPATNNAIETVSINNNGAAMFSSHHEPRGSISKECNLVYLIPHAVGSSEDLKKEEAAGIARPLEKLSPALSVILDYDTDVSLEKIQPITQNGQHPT
D1 antagonist = Antagonist of Human D 1 Dopamine Receptor: qHTS; activity change, negative = inhibition, % at 10 µM; AID 504652, 2011; 360,000 compounds, 3.2% hits; HEK293 TREx D1 cells, calcium flux, dopamine EC80; active compounds read low; in the data active means activity change below about -30%; further: on the % scale 0 is the no-effect control and ±100 the full control effect
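Tetracycline-induced HEK293 T-REx cells with force-coupled D1 receptor were loaded with a no-wash calcium dye. Compound was added after a 10 s baseline and read kinetically for 180 s; EC80 dopamine was then added and calcium flux followed another 180 s.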
DRD3 agonist = qHTS of D3 Dopamine Receptor Agonist: qHTS | 410,000 compounds, 0.58% hits | D(3) dopamine receptor (Homo sapiens), P35462 | D3R DiscoveRx beta-arrestin cells, luminescence, 90 min | max activation, %; in the data active means max activation above about 30%; further: 0% is about no effect
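Cells at 1500/well, incubated overnight, then treated with pinned compounds (dopamine as control) for 90 min at 37 degrees C. DiscoveRx reagent added for 30 - 60 minutes at room temperature; luminescence read.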
D1 agonist = Allosteric Agonists of the Human D1 Dopamine Receptor: qHTS. D(1A) dopamine receptor (Homo sapiens), P21728. HEK293 T-REx D1 cells, calcium flux, agonist mode. activation, % at 2 µM. 360,000 compounds, 1% hits. AID 504660, 2011; in the data active means activation above about 30%; further: 0% is about no effect
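Agonism was scored from calcium flux recorded over 180 s (1 read/s) after pintool compound addition, following a 10-cycle baseline. Cells were inducible force-coupled HEK293 TREx D1, plated overnight at 30 C and loaded with no-wash calcium dye.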
An asterisk follows results filed as active. Most compounds without a hit are left out; they make up all but 6% or so of the library.

For O=C(COC(=O)CSc1ccc(F)cc1)NCC1CCCCC1 the results were DRD3 antagonist -18, D1 potentiator -4, D1 antagonist -37*, DRD3 agonist -3 and D1 agonist 3.
Screening COc1ccc(-c2nc3cc(NC(=O)Cc4ccc(Cl)cc4)ccc3o2)cc1OC returned D1 potentiator 0, D1 antagonist -15, DRD3 agonist -4 and D1 agonist -1.
`Cc1ccccc1OCC(=O)OCC(=O)NCc1ccc2c(c1)OCO2` gave DRD3 antagonist 2 and DRD3 agonist -6.
For O=C(O)CC/C(=N\Nc1ccc(S(=O)(=O)N2CCOCC2)cc1[N+](=O)[O-])c1cccs1 the results were DRD3 antagonist -62*, D1 potentiator -4, D1 antagonist -8, DRD3 agonist -10 and D1 agonist 2.
For Cc1ccc2c(c1)C(Cc1ccccc1F)C(=O)N2 (configuration not stated) the results were D1 potentiator -2, D1 antagonist -46*, DRD3 agonist 10 and D1 agonist 2.
Screening COc1ccc(F)cc1C(=O)C1CCCN(C(=O)c2ocnc2C)C1 (configuration not stated) returned DRD3 antagonist 1, D1 potentiator -1, D1 antagonist -32*, DRD3 agonist -4 and D1 agonist 1.
O=C1C2CCCCN2C(=O)N1CCCN1CCN(c2cccc(C(F)(F)F)c2)CC1 (configuration not stated) was read as DRD3 antagonist -67* and DRD3 agonist -14.
`Cc1ccc(NC(=O)CS(=O)CC(=O)N(c2ccc(C)cc2)C(C)C(=O)NC2CCCCC2)cc1` (configuration not stated) gave DRD3 antagonist inconclusive, D1 potentiator -3, D1 antagonist -7, DRD3 agonist 2 and D1 agonist 0.
For Cc1cc(C(=O)NCCc2ccc(Cl)cc2)c2c(C)nn(-c3cccc(F)c3)c2n1 the results were D1 potentiator 0, D1 antagonist -9, DRD3 agonist 6 and D1 agonist 3.
CCC/C(O)=C1\C(=O)CC(C)(C)CC1=Nc1ccc(OC)cc1 was read as DRD3 antagonist 8, D1 potentiator 51*, D1 antagonist -6, DRD3 agonist -7 and D1 agonist 1.
Screening O=[S+]([O-])(c1ccc2nsnc2c1)N1CCN([S+](=O)([O-])c2c(F)cccc2F)CC1 returned D1 potentiator -3, D1 antagonist 8 and D1 agonist 2.
Cc1c(C(=O)OCC(=O)N2C(C)CCCC2C)oc2ccccc12 (configuration not stated) was read as DRD3 antagonist -11, D1 potentiator -5, D1 antagonist 8, DRD3 agonist 4 and D1 agonist 2.
Screening CCc1ccc(-n2cnc3cc(C(=O)NCc4ccc(C)cc4)ccc32)cc1 returned D1 potentiator 1, D1 antagonist 10, DRD3 agonist -1 and D1 agonist 0.
Screening COc1ccc(NC2CCCN(C(=O)CCN3CCCC3=O)C2)cc1 (configuration not stated) returned DRD3 antagonist -11, D1 potentiator -1, D1 antagonist 4, DRD3 agonist 4 and D1 agonist 1.
For O=C(/C=C/c1cn(CC(O)CN2CCOCC2)c2ccccc12)c1cccs1 (configuration not stated) the results were D1 potentiator -5, D1 antagonist -81* and D1 agonist 27.
N#C/C(=C\c1cn(Cc2ccccc2)c2ccccc12)C(=O)NCc1ccco1 was read as DRD3 antagonist -6, D1 potentiator -10, D1 antagonist -20, DRD3 agonist 1 and D1 agonist 6.
CCCCOc1ccccc1NC(=O)Cn1c(-c2cncs2)nc2ccccc21 was read as D1 potentiator -2, D1 antagonist -3, DRD3 agonist 5 and D1 agonist 3.
For CCN1CCN(c2ncc3c(n2)CCN(Cc2ccc(OC(C)C)cc2)C3)CC1 the results were D1 potentiator -1, D1 antagonist -40*, DRD3 agonist -21 and D1 agonist 1.
For C=CCNc1nc2c(c(=O)n(C)c(=O)n2C)n1Cc1ccc(F)cc1 the results were DRD3 antagonist -30, D1 potentiator -6, D1 antagonist 2, DRD3 agonist 2 and D1 agonist 5.
Screening COc1ccc(/C=C2\SC(c3ccc(C)cc3)=NC2=O)cc1OC returned DRD3 antagonist 4, D1 potentiator -5, D1 antagonist -6, DRD3 agonist -9 and D1 agonist 53*.
For CCOCC(=O)Nc1ccc(-c2cn3c(C)csc3n2)cc1 the results were D1 potentiator 2, D1 antagonist -1, DRD3 agonist -6 and D1 agonist 0.
`O=c1cc(-c2ccccc2Cl)oc2c(NS(=O)(=O)c3ccccc3OC(F)(F)F)ccc(O)c12` gave DRD3 antagonist -6, D1 potentiator 2, D1 antagonist -10, DRD3 agonist -21 and D1 agonist 3.
Cc1ccccc1-n1c(SCC(=O)Nc2ccccc2Cl)nc2n[nH]c(C)c2c1=N was read as DRD3 antagonist 33, D1 potentiator -7, D1 antagonist -8, DRD3 agonist 5 and D1 agonist 4.
Screening O=C(NC(c1ccc(Cl)cc1)c1cnccn1)C1CCN(Cc2cccc(C(F)(F)F)c2)CC1 (configuration not stated) returned DRD3 antagonist inconclusive and DRD3 agonist -19.
For CN1C/C(=C\c2ccc(N3CCOCC3)cc2)C(=O)/C(=C/c2ccc(N3CCOCC3)cc2)C1 the results were DRD3 antagonist -12, D1 potentiator -4, D1 antagonist 8, DRD3 agonist -7 and D1 agonist 46*.
`CCOc1ccccc1Nc1sc(C(=O)c2ccccc2)c(N)c1S(=O)(=O)c1ccc(C)cc1` gave D1 potentiator 2, D1 antagonist 13, DRD3 agonist -1 and D1 agonist 15.
Screening CCOc1ccc(NC(=O)CSc2oc(-c3ccc(F)cc3)nc2S(=O)(=O)c2ccc(C)cc2)cc1 returned D1 potentiator -1, D1 antagonist 5, DRD3 agonist 15 and D1 agonist 2.
Screening C=CCn1c(NCc2c[nH]c3ccccc23)nc2ccccc21 returned DRD3 antagonist inconclusive, D1 potentiator -14, D1 antagonist -59*, DRD3 agonist -4 and D1 agonist 1.
Screening CCN(CC)CCCNC(=O)CSc1nc(-c2ccc(F)cc2)cc(C(F)(F)F)n1 returned DRD3 antagonist -13, D1 potentiator -4, D1 antagonist -41*, DRD3 agonist -8 and D1 agonist 15.
